Source: the OligoGym collection

Biological target: LNX1
Experiment: pooled miR-30 sensor sort-seq; sequence = guide strand
Conditions: shRNA
Further: reference of the scale not given here.

Row | Sequence | sensor-assay potency score (higher = more potent)
1 | TAGATGATCATACTTTTCCTGA | -0.507
2 | TAGTTAGAGTAATTCTTCCTTT | -0.396
3 | TTGAGTACTATCGAGGATGATG | -0.956
4 | TTCTTCGTAATACAATATCTTT | -1.2
5 | TTTTTGGATATTTACCACCTTC | -0.64
6 | AAAGCTTTGAGTACTATCGAGG | -0.642
7 | TTGAGAATCACATGAAAGCTGT | 0.307
8 | TACAGTTATACAAGCACCGTGG | -0.0834
9 | TTACAGTTATACAAGCACCGTG | -0.215
10 | TAATACAATATCTTTACAGTTA | -0.86
11 | TTGGATAATGATATGGACCAGT | -0.0255
12 | TTTATTCTTCCATCTCTGCTTA | 0.44

Biological target: LONP1
Experiment: as above
Conditions: shRNA

Row | Sequence | sensor-assay potency score (higher = more potent)
13 | TAGAAGTCCTTCTTGTTCTCGG | 0.532
14 | TTCAAATTCCTTCTTCAGCAGG | -0.339
15 | ATCTGCAGCACTGACTCCCTGT | -0.477
16 | ATCCTTGTCGTCCTTCTCCAGG | -1.37
17 | TCGTCGATGAGGATCAGGGGGT | -0.954
18 | TGAAGCGGAAGTACTCTCGGTT | -0.124
19 | TTGCGGACACCGCTCTCGCGGC | -1.33
20 | TTTCCGTAACACCTTCTCCACT | -1.42
21 | TTCAAGGCAATGATGTCCCGGA | -0.021
22 | TCTCTCTTTAGAAAGACGCCGA | -0.565
23 | AAACACTGGATGATCTTCCCGG | 0.233
